According to PubChem BioAssay:

Assay: JC-1 mitochondrial signal, unstimulated HepG2 cells – cell-based, JC-1 fluorescence, 24 h, 100 nL compound, profiling panel (AID 1167); note: test concentration not given here
Settings: HepG2 mitochondrial potential, higher = more signal

SMILES	z-score
Cc1ccc(S[C@]2(C(=O)O)CC(=O)N(Cc3cc(C(F)(F)F)cc(C(F)(F)F)c3)[C@@H]2c2ccc(CO)cc2)cc1	-0.555
CC(C)Cc1ccc(CN2CC[C@@H](NC(=O)Nc3ccccc3)C2)cc1	-2.75
C=CC1c2cc(O)c(OC)cc2CCN1Cc1cc2c(cc1Br)OCO2 (stereo unspecified)	-2.98
O=C1O[C@H](c2ccccc2)[C@H](c2ccccc2)N2[C@H]1[C@@H](C(=O)N1CCN(c3ncccn3)CC1)[C@]1(C(=O)Nc3ccc(C#CC4(O)CCCCCC4)cc31)[C@H]2c1ccc(OCCO)cc1	-1.73
COC(=O)C(CC#Cc1ccc2c(c1)[C@]1(C(=O)N2)[C@H](c2ccccc2OCCO)N2[C@H](c3ccccc3)[C@H](c3ccccc3)OC(=O)[C@H]2[C@@H]1C(=O)NC[C@H](O)c1ccccc1)C(=O)OC	-1.12
Cc1ccccc1C(O)C1C=CC2C(=O)N(C)C(=O)C2N1N(c1ccccc1)c1ccccc1 (stereo unspecified)	0.02
CCC[C@@H]1C[C@@]1(CCC)[C@@H](NC(=O)OCc1ccccc1)c1ccc(-c2ccccc2)cc1	-0.862
CN(C)C(=O)C1N=C(c2ccc(OCCCO)cc2)N(c2ccccc2)O1 (stereo unspecified)	0.261
O=C1O[C@H](c2ccccc2)[C@H](c2ccccc2)N2[C@H]1[C@@H](C(=O)O)[C@]1(C(=O)Nc3ccc(C#CC4=CCCCC4)cc31)[C@H]2c1ccc(O)cc1	-3.42
C=CCOC(=O)[C@H]1[C@@H]2C(=O)O[C@@H](c3ccccc3)[C@@H](c3ccccc3)N2[C@@H](c2ccc(OCCOC(=O)[C@H]3C[C@H]4C(=O)N[C@@H](CCCCNC(C)=O)C(=O)N4[C@H]3c3ccc(O)cc3)cc2)[C@]12C(=O)Nc1ccccc12	-0.297
CN1C(=O)C2C=CC(C(O)c3cccc4ccccc34)N(N3CCCCC3)C2C1=O (stereo unspecified)	-1.79
C=CCOC(=O)[C@H]1[C@@H]2C(=O)O[C@@H](c3ccccc3)[C@@H](c3ccccc3)N2[C@@H](c2ccc(OCCOC(=O)[C@@H]3C[C@@H]4C(=O)N5CCC[C@H]5C(=O)N4[C@@H]3c3ccc(O)cc3)cc2)[C@]12C(=O)Nc1ccc(I)cc12	-1.24
O=C1C2C=CC(C(O)c3ccccc3)N(Nc3ccccc3F)C2C(=O)N1c1ccccc1 (stereo unspecified)	0.12
CN(C)c1ccc(C(O)C2C=CC3C(=O)N(c4ccccc4)C(=O)C3N2Nc2ccc([N+](=O)[O-])cc2)cc1 (stereo unspecified)	-1.01
[N-]=[N+]=NCc1ccccc1[C@H]1OC(c2ccc(OCCCO)cc2)=N[C@@]1(CCS(=O)(=O)c1ccccc1)C(=O)N1CCCCC1	-0.0617
C=CCOC(=O)[C@H]1[C@@H]2C(=O)O[C@@H](c3ccccc3)[C@@H](c3ccccc3)N2[C@@H](c2ccc(OCCOC(=O)[C@@H]3C[C@@H]4C(=O)N[C@@H](CCCCNC(C)=O)C(=O)N4[C@@H]3c3ccc(O)cc3)cc2)[C@]12C(=O)Nc1ccc(I)cc12	-1.03
COc1cc2c(cc1OC)CN(C(=O)[C@@H]1[C@H]3C(=O)O[C@H](c4ccccc4)[C@H](c4ccccc4)N3[C@H](c3ccc(OCCO)cc3)[C@@]13C(=O)Nc1ccc(C#CC4(O)CCCCCC4)cc13)CC2	-0.555
C=C(/C(=C/C[C@H](OC(C)=O)c1ccccc1OCCO)c1cc(C(=O)OC)ccc1OC)C(C)C	1.14

SMILES	z-score
CCOC(=O)C[C@H]1[C@H](OC(=O)c2cc3ccccc3oc2=O)[C@@H](NC(=O)c2ccc(-c3ccccc3)cc2)c2cc(OCCCO)ccc2N1C(=O)c1ccc2ccccc2n1	0.259
CN(C)CCCCNC(=O)[C@@H]1C[C@@H]2C(=O)N[C@@H](Cc3ccccc3)C(=O)N2[C@@H]1c1cccc(OCCO)c1	1.88
COc1ccc([Si](C)(C)[C@@H]2[C@@H](CCO)O[C@]3(C(=O)N(Cc4ccc(N5CCCCC5=O)cc4)c4ccccc43)[C@H]2C)cc1	0.714
COCCOC(=O)N1C(=O)[C@@]2(c3cc(C#CC4=CCCCC4)ccc31)[C@H](c1ccccc1OCCO)N1[C@H](c3ccccc3)[C@H](c3ccccc3)OC(=O)[C@H]1[C@@H]2C(=O)Nc1nc2ccccc2s1	-2.68
CCCCC(=C=CC[C@@H](O)c1ccccc1OCCO)C[C@@H](O)COCc1ccccc1	0.554
Cc1ccc(S[C@]2(C(=O)NCC(F)(F)F)CC(=O)N(Cc3ccccc3)[C@@H]2c2ccc(CO)cc2I)cc1	-1.75
O=C(NCC(F)(F)F)[C@@H]1c2ccccc2C(=O)N(Cc2cc(F)cc(C(F)(F)F)c2)[C@H]1c1ccc(CO)cc1	1.23
C=C(CCCC)/C(=C/C[C@@H](OC(=O)c1ccncc1)c1ccccc1OCCO)c1cnc2ccccc2c1	1.41
[N-]=[N+]=Nc1ccccc1C[C@]1(C(=O)N2CCOCC2)N=C(c2ccc(OCCCO)cc2)O[C@H]1c1ccccc1	1.99
CCCNC(=O)[C@@H]1c2ccccc2C(=O)N(C(C)C)[C@H]1c1ccc(CO)cc1	1.81
O=C1O[C@H](c2ccccc2)[C@H](c2ccccc2)N2[C@H]1[C@@H](C(=O)Nc1nc3ccccc3s1)[C@]1(C(=O)Nc3ccc(C#CC4(O)CCCCCC4)cc31)[C@H]2c1ccccc1OCCO	-2.82
O=C1OCC=C[C@H]2OC34C=CCN(Cn5nnc6ccccc65)C(=O)[C@H]3N(CCCO)C(=O)[C@@H]4[C@@H]12 (stereo partly specified)	-0.541
COC(=O)[C@@]1(Cc2ccccc2)[C@H]2c3cc(C(=O)N(C)C)n(Cc4c(CO)[nH]cc(C)c4=O)c3C[C@H]2CN1C(=O)c1ccccc1	1.34
COC(=O)[C@@]1(Cc2ccc(OC)cc2)[C@H]2c3cc(C(=O)N(C)C)n(Cc4ccc(Cl)c(C(F)(F)F)c4)c3C[C@H]2CN1C(=O)c1ccccc1	0.765
C=CCNC(=O)[C@H]1[C@@H]2C(=O)O[C@@H](c3ccccc3)[C@@H](c3ccccc3)N2[C@@H](c2ccc(O)cc2)[C@]12C(=O)N(C(=O)OCCOC)c1ccccc12	-1.67
CCCCCCCCCCC(O)C1C=CC2C(=O)N(C)C(=O)C2N1NC(=O)OC(C)(C)C (stereo unspecified)	-3.31
NC(N)=NCCCn1cc(CNC(=O)[C@@H](N)Cc2ccccc2)nn1	-0.868
CCOC(=O)C1CCCCN1 (stereo unspecified)	-0.319
